The source of these data is PubChem BioAssay AID602393 (Broad Institute, 2012).

Each structure is given as a SMILES string. The whole screen tested about 350,000 compounds, of which about 7,000 (2%) were called active. Cut-off read from the data, not from the text of the source: active = activation above about 40%; inconclusive = no clear call, values can overlap the other calls; inactive = below that. The entries come from a sample that favours actives as a whole.

The assay in a line: Bmi1 luciferase reporter increase in mESCs, primary screen, esBAF inhibitor project, mouse ES cells, Bmi1 luciferase knock-in, single point (AID 602393).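 Note: 0% = median of the plate's neutral control wells and 100% = double that signal; a rise in the Bmi1 reporter signal indicates esBAF inhibition.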 To be noted: 24 h, at 12.5 µM, hits give high values, 100% = twice the neutral-well signal. For orientation: A reporter such as luciferase makes a cellular process visible.
`COc1ccccc1-c1noc(CSc2nc(C)cc(=O)[nH]2)n1`: the reporter increase was -5.13% (inactive).

Take `C/C=C/c1ccc([C@H]2[C@@H](C#N)N(C(=O)CN3CCOCC3)[C@@H]2CO)cc1`: the reporter increase is -3.67% (inactive).

Regarding `COc1ccc(NC(=O)N(C)C[C@@H]2Oc3ccc(NC(=O)Cn4cnnn4)cc3C(=O)N([C@H](C)CO)C[C@@H]2C)cc1`, the reporter increase is 1.18% (inactive).

Turning to `C[C@H]1CCCCO[C@H](CN(C)C(=O)Nc2ccccc2)[C@@H](C)CN([C@@H](C)CO)C(=O)c2cc(NC(=O)CCC(F)(F)F)ccc2O1`, the reporter increase was -7.05% (inactive).

`COc1cccc(C(=O)Nc2ccc3c(c2)C(=O)N(C)C[C@@H](OC)[C@@H](C)CN(C)[C@@H](C)CO3)c1`: the reporter increase is 1.2% (inactive).

Regarding `COCC(=O)N[C@@H]1C=C[C@@H](CC(=O)N2CCCCC2)O[C@@H]1CO`, the reporter increase is 0.0415% (inactive).

Consider `O=C(NCc1ccccn1)Nc1ccc(Cl)cc1`, for which the reporter increase is 21.5% (inactive).

Consider `O=C(c1cc2c(s1)CCC2)N1CCN(c2ccccc2)CC1`, for which the reporter increase was 6.19% (inactive).

In the case of `CCOc1ccc(-n2c(SCC(=O)Nc3ccc(OC)cc3)nc3sc4c(c3c2=O)CCN(C)C4)cc1`, the reporter increase is 1.84% (inactive).

For the molecule `COc1cccc(C(=O)NCCSc2ccc(Br)cc2)c1`, the reporter increase was -4.36% (inactive).

Turning to `COCCNC(=O)C[C@H]1CC[C@H](NS(=O)(=O)c2ccc(C)cc2)[C@@H](CO)O1`, the reporter increase is -2.1% (inactive).

For the molecule `CCc1cc2c(=O)c(-c3nc4ccccc4n3C)c(CCCC(=O)O)oc2cc1OC(=O)C(C)(C)C`, the reporter increase was 6.89% (inactive).

For `CC1CCN(C(=O)c2ccc3c(=O)n4c(nc3c2)CCCCC4)CC1`, the reporter increase is 10.6% (inactive).

`C[C@@H]1CN([C@@H](C)CO)C(=O)c2cc(NC(=O)Nc3ccc4c(c3)OCO4)ccc2O[C@@H](C)CCCCO[C@H]1CN(C)C(=O)Nc1ccc(C(F)(F)F)cc1`: the reporter increase is 0.715% (inactive).

`CCC(=O)Nc1ccc2c(c1)OC[C@@H](C)N(Cc1ccccc1OC)C[C@H](C)[C@H](OC)CN(C)C2=O`: the reporter increase is -1.32% (inactive).

In the case of `CCOC(=O)c1cc2ccccc2n1CC(=O)c1ccccc1`, the reporter increase is 2.35% (inactive).

For the molecule `Cc1ccc(-c2nc3ccc(Br)cn3c2Cc2ccccc2C(F)(F)F)cc1`, the reporter increase was 58.8% (active).

Consider `O=C(Nc1ccncc1)c1cc2ccccc2o1`, for which the reporter increase was 75.6% (active).

Take `COc1ccc(NC(=O)N(C)C[C@H]2OCCCC[C@@H](C)Oc3ccc(NC(=O)Nc4ccc5c(c4)OCO5)cc3C(=O)N([C@H](C)CO)C[C@@H]2C)cc1`: the reporter increase was 49.3% (active).

Take `CC(=O)N[C@@H]1C=C[C@H](CC(=O)NCC2CCCCC2)O[C@H]1CO`: the reporter increase was 4.99% (inactive).

As for `COc1cc(/C=C(\C#N)c2nc3ccccc3[nH]2)ccc1O`, the reporter increase was 54.9% (active).

`C/C(=N\Nc1nc2ccccc2[nH]1)c1cccs1`: the reporter increase is 67.6% (inactive).

Turning to `CCC(=O)N1[C@@H]2c3ccc(-c4ccc(F)cc4)c(=O)n3C[C@H]1[C@H](CO)[C@H]2C(=O)N(C)C`, the reporter increase was -3.81% (inactive).

Consider `C[C@@H]1CCCCO[C@@H](CN(C)Cc2ccncc2)[C@H](C)CN([C@H](C)CO)C(=O)c2cc(N(C)C)ccc2O1`, for which the reporter increase is -12.3% (inactive).

Consider `COCCNC(=O)[C@@H]1[C@@H](CO)[C@@H]2Cn3c(ccc(-c4ccccc4F)c3=O)[C@@H]2N1C(=O)C1CC1`, for which the reporter increase was 2.48% (inactive).

`CCC(=O)Nc1ccc(C(=O)Nc2cccc(OC)c2)cc1`: the reporter increase is 49.8% (active).

Consider `C[C@@H]1CCCCO[C@H](CN(C)C(=O)NC2CCCCC2)[C@H](C)CN([C@H](C)CO)C(=O)c2cc(NC(=O)Nc3ccc(F)cc3)ccc2O1`, for which the reporter increase was 4.59% (inactive).

For the molecule `CCc1nc(N2CCN(C(C)=O)CC2)c2c3c(sc2n1)CCCC3`, the reporter increase was -4.58% (inactive).

For the molecule `COCC(=O)N(C)C[C@H]1[C@@H](c2ccc(-c3cccnc3)cc2)[C@H](CO)N1C(C)=O`, the reporter increase is 3.19% (inactive).

Consider `O=C(Nc1n[nH]c(C(F)(F)F)n1)c1cccs1`, for which the reporter increase was -2.17% (inactive).

As to `O=S(=O)(c1cccs1)N1CCc2ccccc2C1`, the reporter increase is -5.9% (inactive).

Take `C[C@H](O)C#Cc1ccc2c(c1)O[C@H](CN(C)C)[C@@H](C)CN([C@H](C)CO)S2(=O)=O`: the reporter increase was -3.76% (inactive).

Consider `Cc1noc(C)c1S(=O)(=O)Nc1ccc2c(c1)C(=O)N([C@H](C)CO)C[C@@H](C)[C@@H](CN(C)C(=O)C1CCCCC1)OCCCC[C@@H](C)O2`, for which the reporter increase was 5.24% (inactive).

For `c1ccc(-c2ccc(OCCN3CCOCC3)cc2)cc1`, the reporter increase is 50.5% (active).

For `COc1ccccc1C(=O)NC(=S)Nc1ccc(N2CCOCC2)cc1`, the reporter increase was 25.5% (inactive).

With `C[C@@H]1CCCCO[C@H](CN(C)S(=O)(=O)c2cccs2)[C@H](C)CN([C@@H](C)CO)C(=O)c2cc(NC(=O)Nc3ccc4c(c3)OCO4)ccc2O1`, the reporter increase was 3.42% (inactive).

With `COc1ccccc1/C=C/C(=O)NC1CC2CCC1C2` (configuration not stated), the reporter increase was 28.1% (inactive).

As to `COc1cccc(NC(=O)C(=O)c2cn(CC(=O)N3CCOCC3)c3ccccc23)c1`, the reporter increase is 20.7% (inactive).

With `O=C(Nc1ccc(N2CCOCC2)cc1)c1ccc(-c2ccccc2[N+](=O)[O-])o1`, the reporter increase is 22.9% (active).

As for `Cc1ccccc1C(=O)Nc1ccccc1Sc1ccccc1`, the reporter increase was -8.84% (inactive).

As for `Cc1ccccc1-c1ccc([C@@H]2[C@H](CO)N3CCCCN(S(=O)(=O)c4ccc(F)cc4)C[C@@H]23)cc1`, the reporter increase is -4.12% (inactive).

On to `COc1ccc(C2CC(c3ccc([N+](=O)[O-])cc3)=NN2C(C)=O)cc1` (configuration not stated), for which the reporter increase is 71.3% (active).

As to `C[C@@H]1CCCCO[C@@H](CN(C)C(=O)NC2CCCCC2)[C@H](C)CN([C@H](C)CO)C(=O)c2cc(NC(=O)c3ccccc3)ccc2O1`, the reporter increase is 8.88% (inactive).

For `COc1ccc(/C=N/NC(=O)C2CC2)c(OC)c1OC`, the reporter increase was -5.72% (inactive).

Regarding `CN(C)C(=O)CCc1ccc2c3c([nH]c2c1)[C@]1(CCc2ccccc2)[C@@H](C(=O)N2CCCCC2)C[C@H](CC(=O)NCCC2=CCCCC2)C(=O)N1CC3`, the reporter increase was 67.9% (active).

Regarding `CCOC(=O)c1c(-c2ccc(-c3ccccc3)cc2)csc1NC(=O)CCC(=O)O`, the reporter increase is -6.99% (inactive).

Take `COCC(=O)NC[C@@H]1[C@@H](c2ccc(C3=CCCC3)cc2)[C@@H](CO)N1C(C)=O`: the reporter increase is 2.64% (inactive).

Consider `CC(C)C1CCN(C(=O)C2CCC(=O)N(C3CCCCCC3)C2)CC1` (configuration not stated), for which the reporter increase is 55.6% (active).

Consider `CC(C)CC#Cc1cnc2c(c1)C(=O)N([C@H](C)CO)C[C@H](C)[C@@H](CN(C)Cc1ccccc1C(=O)O)O2`, for which the reporter increase is -5.98% (inactive).

As to `CN1CCCCN2[C@@H](CO)[C@@H](c3ccc(C4=CCCC4)cc3)[C@@H]2C1`, the reporter increase was -22.1% (inactive).

In the case of `CN1c2ccc(C3=CCCCC3)cc2[C@H]2[C@H](CCN2S(=O)(=O)c2ccccc2)[C@@H]1CO`, the reporter increase is 3.61% (inactive).

Take `COc1cccc(NC(=O)N[C@@H]2C=C[C@H](CC(=O)NCc3ccccn3)O[C@H]2CO)c1`: the reporter increase is -1.55% (inactive).

As for `COc1cccc(OC)c1OCCN1CCN(C(=O)c2ccco2)CC1`, the reporter increase is -3.54% (inactive).

`COCc1cn(CC[C@H]2CC[C@H](NC(=O)c3ccncc3)[C@H](CO)O2)nn1`: the reporter increase is -3.19% (inactive).

On to `COc1ccc(CNC(=O)COc2ccccc2C(=O)c2cnn(-c3ccccc3)c2)cc1OC`, for which the reporter increase was 75.1% (active).

Turning to `CCC(=O)N1C[C@@H](C)[C@H](OC)CN(C)C(=O)c2ccc(NC(=O)C3CCOCC3)cc2OC[C@@H]1C`, the reporter increase was -3.82% (inactive).

Regarding `c1ccc(-c2csc(N3CCc4ccccc4C3)n2)cc1`, the reporter increase is 21.9% (inactive).
